From PubChem BioAssay (Tox21) come the findings set out here.

Assay [1] addresses Estrogen receptor beta (Homo sapiens) (UniProt Q92731). The experiment in a line: qHTS assay to identify small molecule agonists of the estrogen receptor beta (ER-beta) signaling pathway (AID 1259377; active = well fitted activation curve with a large enough effect in the signal ratio in the repeat runs, not every such curve was filed as active; the % refers to the signal ratio; also: potency is read from the fitted curve at half-maximal effect). The procedure, abridged: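 In HEK293T cells bearing a UAS-beta-lactamase reporter under ER-beta control, DMSO-delivered compounds were incubated for 16 hr at 37C. Activity was detected as fluorescence 2 hours after LiveBLAzer B/G FRET substrate addition.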
(In general: qHTS replaces the single test concentration by a dilution series.)

The target is the same in assay [2]. Description: qHTS assay to identify small molecule antagonists of the estrogen receptor beta (ER-beta) signaling pathway (AID 1259378; active = well fitted inhibition curve with a large enough effect in the signal ratio in the repeat runs, not every such curve was filed as active; the % refers to the signal ratio; also: potency is read from the fitted curve at half-maximal effect). The procedure, abridged:
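Antagonist mode: compounds added to beta-lactamase reporter HEK293T ER-beta-UAS cells stimulated with E2 (1nM final), 16 hr at 37C. LiveBLAzer B/G FRET substrate, 2 hours room temperature, fluorescence read-out.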

Assay [3] in a line: qHTS assay to identify small molecule agonists of the androgen receptor (AR) signaling pathway in the presence of an antagonist - cell viability counter screen (AID 1259379). Also: nearly all actives have a fitted effect of over 25% in size. Also: potency is read from the fitted curve at half-maximal effect. The procedure, abridged: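 Nilutamide-containing (3.0uM final) MDA-kb2 cultures, 3,000 cells/well, were treated with compounds across 15 concentrations. After 16 hr at 37C with no CO2, cell viability was determined by CellTiter-Fluor fluorescence in the luciferase assay wells.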

Assay [4] in a line: qHTS assay to identify small molecule antagonists of the estrogen receptor beta (ER-beta) signaling pathway - cell viability counter screen (AID 1259382). Also: nearly all actives have a fitted effect of over 55% in size. Also: potency is read from the fitted curve at half-maximal effect. The essentials:
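Viability is scored by CellTiter-Glo luminescence (30 min, room temperature) in ER-beta-UAS-bla HEK293T wells already read for reporter fluorescence. Compound exposure lasts 16 hr at 37C alongside 1nM 17-beta-estradiol in charcoal-stripped serum medium.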

The target in assay [5] is Estrogen receptor (Homo sapiens) (UniProt P03372). The experiment in a line: qHTS assay to identify small molecule agonists of the estrogen receptor alpha (ER-alpha) signaling pathway in the presence of an antagonist (AID 1259383; calls by dose curve; also: nearly all actives have a fitted effect of over 15% in size; also: potency is read from the fitted curve at half-maximal effect; as to activation: top concentration of the series differs between compounds). The procedure, abridged: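 Readout was ERE-driven luciferase luminescence in VM7Luc4E2 cells, which express full-length ER-alpha endogenously. Compounds were tested at 15 concentrations for 22hr alongside 10.0nM ICI-182,780 (final concentration).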

The nature of assay [6]: qHTS assay to identify small molecule agonists of the estrogen receptor beta (ER-beta) signaling pathway - cell viability counter screen (AID 1259380). Also: nearly all actives have a fitted effect of over 30% in size. Also: potency is read from the fitted curve at half-maximal effect. The essentials:
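Steps: plate ER-beta-UAS-bla HEK293T cells, rest 6 hr; add compounds in DMSO; incubate 16 hr at 37C, 5% CO2; add FRET substrate 2 hr; add CellTiter-Glo, wait 30 min at room temperature; read luminescence.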

Assay [7] is described as follows: qHTS assay to identify small molecule agonists or antagonists of the thyroid stimulating hormone receptor (TSHR) signaling pathway - wild type cell line counter screen (AID 1259384; calls by dose curve). The procedure, abridged:
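Counter screen in untransfected Hek293: compounds (15-point titration, triplicate) plus phosphodiesterase inhibitor Ro20-1724 added after 18 h plating; 30 min RT. Intracellular cAMP via competitive d2/cryptate immunoassay, 1 h incubation.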

In assay [8] the target is Thyrotropin receptor (Homo sapiens) (UniProt P16473). Description: qHTS assay to identify small molecule antagonists of the thyroid stimulating hormone receptor (TSHR) signaling pathway (AID 1259385; calls by dose curve; also: nearly all actives have a fitted effect of over 20% in size; also: potency is read from the fitted curve at half-maximal effect). The procedure, abridged:
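Antagonist mode: compound-treated TSHR-expressing HEK293 cells were stimulated with 1.5 ng/mL TSH (final) in presence of Ro20-1724 for 30 min at RT. HTRF cAMP detection after 1 h; each compound tested at 15 concentrations, triplicate.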

Assay [9] concerns the target Androgen receptor (Homo sapiens) (UniProt P10275). Description: qHTS assay to identify small molecule agonists of the androgen receptor (AR) signaling pathway in the presence of an antagonist (AID 1259381; calls by dose curve; also: nearly all actives have a fitted effect of over 15% in size). The procedure, abridged:
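Reporter-gene luminescence from MDA-kb2 cells exposed 16hr at 37C (0% CO2) to 15-point compound titrations with 3.0uM final nilutamide as AR antagonist.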

Values without a mark were called inactive. Records with an inconclusive call do not appear. The source made the active and inactive calls. Unless noted, calls follow the shape of the dose curve; as a rule, active = well fitted curve in the direction sought with a large enough effect in the repeat runs; inconclusive = weak or mixed curves; inactive = no such curve, though single readings can be large; an effect the other way counts as inactive or inconclusive.

Sequence of Estrogen receptor beta (Homo sapiens) (Q92731 whole entry, looked up): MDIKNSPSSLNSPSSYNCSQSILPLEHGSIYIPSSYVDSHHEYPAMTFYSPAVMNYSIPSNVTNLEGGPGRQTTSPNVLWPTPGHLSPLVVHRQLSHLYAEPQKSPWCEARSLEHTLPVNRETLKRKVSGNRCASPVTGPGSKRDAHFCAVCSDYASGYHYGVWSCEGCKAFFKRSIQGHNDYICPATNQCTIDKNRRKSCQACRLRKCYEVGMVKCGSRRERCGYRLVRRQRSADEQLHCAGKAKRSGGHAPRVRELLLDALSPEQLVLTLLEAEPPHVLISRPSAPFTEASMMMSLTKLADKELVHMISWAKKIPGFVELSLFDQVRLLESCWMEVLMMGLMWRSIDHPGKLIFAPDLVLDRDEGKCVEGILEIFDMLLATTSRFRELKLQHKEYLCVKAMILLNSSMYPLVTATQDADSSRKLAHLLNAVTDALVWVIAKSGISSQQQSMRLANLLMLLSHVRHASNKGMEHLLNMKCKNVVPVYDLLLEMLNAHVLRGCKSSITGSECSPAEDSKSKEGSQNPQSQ
Sequence of Estrogen receptor (Homo sapiens) (P03372 whole entry, looked up): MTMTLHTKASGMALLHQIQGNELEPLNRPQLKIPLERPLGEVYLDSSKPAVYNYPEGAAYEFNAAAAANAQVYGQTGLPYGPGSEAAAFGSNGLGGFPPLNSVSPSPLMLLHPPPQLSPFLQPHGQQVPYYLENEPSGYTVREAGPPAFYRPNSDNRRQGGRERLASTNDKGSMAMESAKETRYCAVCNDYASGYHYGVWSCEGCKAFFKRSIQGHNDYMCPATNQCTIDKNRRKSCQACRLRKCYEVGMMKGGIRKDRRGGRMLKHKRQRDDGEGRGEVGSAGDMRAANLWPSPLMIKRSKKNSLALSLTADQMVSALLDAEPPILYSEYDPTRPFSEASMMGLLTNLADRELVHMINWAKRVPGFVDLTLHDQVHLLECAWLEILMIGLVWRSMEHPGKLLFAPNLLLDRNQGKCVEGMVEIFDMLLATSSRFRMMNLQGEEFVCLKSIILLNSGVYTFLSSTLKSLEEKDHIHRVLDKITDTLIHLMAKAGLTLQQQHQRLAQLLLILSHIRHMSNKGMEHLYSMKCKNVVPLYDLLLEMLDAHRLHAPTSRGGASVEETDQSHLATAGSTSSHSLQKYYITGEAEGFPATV
Sequence of Androgen receptor (Homo sapiens) (P10275 whole entry, looked up): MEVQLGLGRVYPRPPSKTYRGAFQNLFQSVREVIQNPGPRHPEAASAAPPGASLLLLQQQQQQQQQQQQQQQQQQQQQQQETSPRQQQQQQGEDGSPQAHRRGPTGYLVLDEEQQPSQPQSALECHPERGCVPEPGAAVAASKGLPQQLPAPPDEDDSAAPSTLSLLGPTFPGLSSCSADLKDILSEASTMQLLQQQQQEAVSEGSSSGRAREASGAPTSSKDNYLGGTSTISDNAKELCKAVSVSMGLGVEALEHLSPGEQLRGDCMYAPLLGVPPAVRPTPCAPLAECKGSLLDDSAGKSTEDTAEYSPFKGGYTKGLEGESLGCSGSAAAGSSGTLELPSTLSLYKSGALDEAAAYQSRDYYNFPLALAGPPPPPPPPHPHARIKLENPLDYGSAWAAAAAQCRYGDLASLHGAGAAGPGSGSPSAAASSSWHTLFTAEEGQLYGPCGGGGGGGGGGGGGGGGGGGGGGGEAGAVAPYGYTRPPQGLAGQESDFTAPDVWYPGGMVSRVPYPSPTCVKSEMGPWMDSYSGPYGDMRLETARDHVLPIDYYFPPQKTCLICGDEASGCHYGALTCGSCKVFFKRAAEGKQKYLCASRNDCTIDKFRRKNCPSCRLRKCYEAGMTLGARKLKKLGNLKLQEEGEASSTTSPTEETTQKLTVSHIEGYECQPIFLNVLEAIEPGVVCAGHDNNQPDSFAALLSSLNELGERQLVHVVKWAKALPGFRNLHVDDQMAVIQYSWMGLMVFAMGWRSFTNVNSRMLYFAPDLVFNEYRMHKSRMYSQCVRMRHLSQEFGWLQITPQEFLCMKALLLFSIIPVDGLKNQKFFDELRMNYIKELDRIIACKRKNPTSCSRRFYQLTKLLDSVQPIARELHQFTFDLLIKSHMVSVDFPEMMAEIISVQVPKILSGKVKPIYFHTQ
Sequence of Thyrotropin receptor (Homo sapiens) (P16473 whole entry, looked up): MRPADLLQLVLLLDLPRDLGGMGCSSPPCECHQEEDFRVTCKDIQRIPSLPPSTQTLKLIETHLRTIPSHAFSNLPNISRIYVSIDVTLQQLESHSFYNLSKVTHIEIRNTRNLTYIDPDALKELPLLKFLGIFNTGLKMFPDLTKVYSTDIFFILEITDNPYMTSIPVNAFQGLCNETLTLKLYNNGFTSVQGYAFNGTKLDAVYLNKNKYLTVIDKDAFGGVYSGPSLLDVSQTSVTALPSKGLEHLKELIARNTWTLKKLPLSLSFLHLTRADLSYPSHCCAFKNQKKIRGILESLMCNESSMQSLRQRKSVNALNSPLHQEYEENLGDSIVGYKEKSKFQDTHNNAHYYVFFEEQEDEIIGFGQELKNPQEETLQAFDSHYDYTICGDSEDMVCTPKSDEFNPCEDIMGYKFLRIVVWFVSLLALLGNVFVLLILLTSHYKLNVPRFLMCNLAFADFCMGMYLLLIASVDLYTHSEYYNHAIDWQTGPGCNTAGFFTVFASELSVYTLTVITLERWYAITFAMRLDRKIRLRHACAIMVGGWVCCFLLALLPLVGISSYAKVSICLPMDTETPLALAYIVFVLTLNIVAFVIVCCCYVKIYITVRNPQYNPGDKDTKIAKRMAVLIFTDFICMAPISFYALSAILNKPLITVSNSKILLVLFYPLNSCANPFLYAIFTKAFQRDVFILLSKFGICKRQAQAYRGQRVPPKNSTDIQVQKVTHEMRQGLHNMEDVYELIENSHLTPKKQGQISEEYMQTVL

Take `O=C(O)CCCCCCCCCCCBr`: the Potency result in assay [1], in assay [2], in assay [3], in assay [4] and in assay [5] was “inactive” in each case.

With `C/C=C(/C(=C/C)c1ccc(O)cc1)c1ccc(O)cc1`, the Potency is 0.0019 µM (active) in [1] and 0.015 µM (active) in assay [5]. The Potency result in [3], in assay [6], in assay [4] and in [8] was “inactive” each time. In [7], the result was inactive.

On to `CCOc1ccc(Cc2nccc3cc(OCC)c(OCC)cc23)cc1OCC`, for which the Potency result in assay [1], in assay [6], in [9], in [4], in assay [5] and in assay [8] was “inactive” in each case. Moreover, the Potency in [3] was 29.8 µM (active). Moreover, the call in assay [7] was inactive.

`CCCCCCCCCCC(=O)O`: the Potency entry in assay [1], in assay [3], in assay [4], in assay [5] and in assay [8] was “inactive” each time. For the same molecule, in [7], the outcome was inactive.

As for `CCCC(C(=O)OCCN(CC)CC)(c1ccccc1)c1ccccc1`, the Potency entry in assay [1], in [2], in [5] and in assay [8] was “inactive” each time. Besides, the Potency in assay [6] is 29.8 µM (active). Also, the outcome in assay [7] was inactive.

`Oc1c(I)cc(I)c2cccnc12`: the Potency in assay [2] is 6.68 µM (active). The Potency entry in assay [4] and in [5] was “inactive” in each case. The call in [7] was inactive.

Consider `CCCCCCNC(=O)n1cc(F)c(=O)[nH]c1=O`, for which the Potency result in assay [2], in [3], in assay [4] and in [8] was “inactive” each time. For the same molecule, the molecule was called inactive in assay [7].

In the case of `CN(C)CCC=C1c2ccccc2C=Cc2ccccc21`, the Potency in assay [6] is 26.6 µM (active); in [4], 29.8 µM (active); in assay [8], 29.8 µM (active). Further, the Potency result in [5] was “inactive”. Moreover, the call in assay [7] was inactive.

For `C/C=C\C/C=C/CCCCCCCCOC(C)=O`, the Potency entry in assay [3] and in assay [5] was “inactive” throughout. Moreover, the Potency in assay [6] was 61.1 µM (active). Also, in assay [7], the molecule was classed as inactive.

As to `CC(C)(c1ccccc1)c1ccccc1`, the Potency entry in assay [3], in assay [6] and in assay [4] was “inactive” each time. The call in [7] was inactive.

Regarding `CC1CC(C)C(=O)C1=O` (centres undefined), the Potency result in [1], in [2], in assay [3], in [6], in [4] and in assay [8] was “inactive” in each case. Moreover, in assay [7], the molecule was classed as inactive.

For `O=C1C(=O)c2ccccc2C(O)=C1C1CCC(c2ccc(Cl)cc2)CC1` (centres undefined), the Potency result in [1] and in assay [5] was “inactive” each time. Also, the Potency was 23.7 µM (active) in assay [3] and 2.66 µM (active) in assay [6].

On to `O=[N+]([O-])c1ccc(O/N=C/c2cc(Br)c(O)c(Br)c2)c([N+](=O)[O-])c1`, for which the Potency in assay [3] was 48.3 µM (active). The Potency entry in assay [4] and in [5] was “inactive” in each case. Further, the molecule was classed as inactive in assay [7].

Turning to `c1ccc(C[n+]2cccc3ccccc32)cc1`, the Potency entry in [1], in assay [6], in [4] and in assay [5] was “inactive” throughout. For the same molecule, the Potency in assay [3] is 48.6 µM (active). Further, in assay [7], the molecule was classed as inactive.

For `COc1ccccc1N1CCN(CCCCNC(=O)c2ccc(-c3ccc(C(C)=O)cc3)cc2)CC1`, the Potency result in assay [6], in assay [4] and in [5] was “inactive” each time. Moreover, the call in assay [7] was inactive. Further, the Potency in [8] was 18.8 µM (active).

Consider `CCOC(=O)C1=C(C)NC(C)=C(C(=O)OC)C1c1cccc(Cl)c1Cl` (centres undefined), for which the Potency entry in assay [1], in assay [3], in assay [4], in [5] and in assay [8] was “inactive” throughout. The molecule was called inactive in [7].

Turning to `OCCOCC#CCOCCO`, the Potency result in assay [1], in assay [2], in [3], in assay [6], in assay [4] and in assay [5] was “inactive” in each case. Also, in assay [8], the Potency result is “inactive”. In assay [7], the result was inactive.

With `CC1(C)[C@@H](OC(=O)CCC(=O)O)CC[C@]2(C)[C@H]3C(=O)C=C4[C@@H]5C[C@@](C)(C(=O)O)CC[C@]5(C)CC[C@@]4(C)[C@]3(C)CC[C@@H]12`, the Potency result in assay [1], in assay [3], in assay [6], in assay [4] and in assay [8] was “inactive” in each case. Further, the result in assay [7] was inactive.

In the case of `CC(=O)[C@H]1[C@H](C#N)C[C@H]2[C@@H]3CC=C4C[C@@H](O)CC[C@]4(C)[C@H]3CC[C@@]21C`, the Potency result in assay [1], in assay [3] and in assay [5] was “inactive” in each case. Further, the Potency in assay [6] was 29.5 µM (active).

Consider `CC(CC1c2ccccc2CCc2ccccc21)CN(C)C` (centres undefined), for which the Potency entry in assay [1], in [3] and in [5] was “inactive” in each case. The Potency in assay [6] was 33.5 µM (active); in [4], 21.1 µM (active).

Turning to `O=C(CCc1ccc(O)cc1)c1c(O)cc(O)cc1O`, the Potency was 7.01 µM (active) in [1] and 24.9 µM (active) in assay [5]. In addition, the Potency result in assay [6], in assay [9], in assay [4] and in assay [8] was “inactive” in each case. The molecule was called inactive in assay [7].

For the molecule `COC(=O)CS`, the Potency result in assay [1], in assay [3], in assay [4], in assay [5] and in [8] was “inactive” each time. In assay [7], the call was inactive.

`COc1ccccc1N1CCN(CC(O)COc2cccc3ccccc23)CC1` (centres undefined): the Potency result in assay [1] and in [3] was “inactive” each time. For the same molecule, the Potency is 23.7 µM (active) in assay [2], 5.96 µM (active) in [6] and 5.96 µM (active) in [4]. Besides, in assay [7], the result was inactive.

Regarding `C[C@@H](CN(C)C)CN1c2ccccc2Sc2ccccc21`, the Potency result in assay [1] and in assay [5] was “inactive” in each case. For the same molecule, the Potency in assay [2] was 23.7 µM (active); in assay [6], 18.8 µM (active); in [4], 21.1 µM (active).

`CC(CN(C)C)C(C)(O)Cc1ccc(Cl)cc1` (centres undefined): the Potency result in [3], in [9], in assay [4], in assay [5] and in [8] was “inactive” each time. In assay [7], the outcome was inactive.

As for `COC(=O)C1=C(C)NC(C)=C(C(=O)O[C@@H]2CCCN(Cc3ccccc3)C2)[C@@H]1c1cccc([N+](=O)[O-])c1`, the Potency entry in assay [1], in [3], in assay [6], in assay [4], in [5] and in [8] was “inactive” in each case. In addition, the Potency in assay [2] is 26.6 µM (active). Moreover, the molecule was called inactive in assay [7].

Turning to `Cc1cc(O)ccc1O`, the Potency entry in [1] was “inactive”. The Potency in assay [2] was 55.1 µM (active); in [6], 61.8 µM (active); in assay [4] it was 61.8 µM (active).

Turning to `CCCCCCCC/C=C\CCCCCCCCO`, the Potency result in assay [1], in [2], in [3], in [6], in assay [4] and in assay [8] was “inactive” throughout. In addition, the outcome in assay [7] was inactive.

As for `CCCCCCCC/C=C\CCCCCCCCCCCC(=O)O`, the Potency entry in assay [3], in [6], in assay [9], in assay [4] and in [5] was “inactive” in each case.

Take `Cc1ccc2c(Br)cc(Br)c(O)c2n1`: the Potency result in assay [1], in [3], in assay [4] and in assay [8] was “inactive” throughout. In assay [6], the Potency was 11.9 µM (active). Besides, the outcome in [7] was inactive.
